Inconclusive results are not listed. Entries that show only a call come without a potency. The source made the active and inactive calls. The call rests on the fitted dose curve; in most records, active means well fitted curve in the direction sought with a large enough effect; inconclusive means small, poorly fitted or top-dose-only effect, or another doubt; inactive means no such curve, though single readings can be large or run the other way.
These compounds were tested against Protein phosphatase EYA2 (Homo sapiens) (UniProt O00167) (assay: Inhibitors of Eya2ED: Hit Confirmation in Primary Screen). Details: Recombinant Eya2ED, OMFP fluorescence phosphatase assay; series mostly up to 76.9 µM.
Sequence of Protein phosphatase EYA2 (Homo sapiens) (O00167 whole entry, looked up): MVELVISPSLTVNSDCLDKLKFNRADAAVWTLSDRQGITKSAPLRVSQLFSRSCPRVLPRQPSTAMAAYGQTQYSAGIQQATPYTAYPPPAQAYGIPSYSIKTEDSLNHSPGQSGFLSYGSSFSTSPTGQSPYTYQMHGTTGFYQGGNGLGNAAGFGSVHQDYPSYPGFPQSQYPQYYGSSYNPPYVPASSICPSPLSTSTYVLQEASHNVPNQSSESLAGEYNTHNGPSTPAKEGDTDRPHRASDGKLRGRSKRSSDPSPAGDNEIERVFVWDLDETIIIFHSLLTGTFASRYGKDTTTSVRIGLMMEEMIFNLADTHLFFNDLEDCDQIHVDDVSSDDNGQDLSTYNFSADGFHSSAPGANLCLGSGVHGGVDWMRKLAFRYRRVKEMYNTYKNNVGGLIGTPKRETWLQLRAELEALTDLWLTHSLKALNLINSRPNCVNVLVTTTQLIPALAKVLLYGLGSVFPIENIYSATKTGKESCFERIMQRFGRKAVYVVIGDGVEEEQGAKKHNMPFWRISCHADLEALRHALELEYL
Outline: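 Eya2 (dispensed at 0.2 uM) was preincubated 10 min at ambient with compound in 50 mM HEPES pH 7.5, 50 mM NaCl, 5 uM MgCl2, 0.05% BSA, 1 mM DTT. OMFP (dispensed at 50 uM) was then added, and fluorescence (ex 485/em 525 nm) was read after 10 min. Retested as 12-point titrations; EGTA control.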

**Q.** Which Potency does the source give for `O=C(COC(=O)c1cc(S(=O)(=O)N2CCCC2)ccc1O)Nc1ccccc1Br` here?
**A.** inactive

**Q.** For `COc1ccc(CCc2nc(C)ccc2O)cc1`, which Potency is on record?
**A.** inactive

**Q.** With `Nc1ccccc1-c1nc2ccccc2[nH]1` as the compound, how does the Potency read?
**A.** inactive

**Q.** Which Potency does the source give for `C=CCOc1ccc(/C=C/C(=O)OCC(=O)N2CCCc3ccccc32)cc1` here?
**A.** inactive

**Q.** How did the Potency turn out when `CC[C@]12c3[nH]c4ccccc4c3CCN1C(=O)C(CC(=O)NCCc1ccccn1)C[C@@H]2C(=O)N1CCN(C(=O)c2ccco2)CC1` (some centres undefined) was run?
**A.** inactive

**Q.** Which Potency does the source give for `COC(=O)C1=C(C)Nc2ncnn2C1c1ccco1` (centres undefined) here?
**A.** inactive

**Q.** How did the Potency turn out when `CC(=O)c1c(C)[nH]c(C(=O)NNC(=O)c2ccc(Br)cc2)c1C` was run?
**A.** inactive

**Q.** How did the Potency turn out when `O=C(Cc1ccccc1F)NC1CCCN(Cc2ccc(Cl)cc2)C1` (centres undefined) was run?
**A.** inactive

**Q.** With `Cc1cc(C)c(S(=O)(=O)N2CCCCC2CCNC(=O)C(=O)NCCN2CCOCC2)c(C)c1` (centres undefined) as the compound, how does the Potency read?
**A.** inactive

**Q.** `COc1ccc(Cl)cc1CSc1ncn[nH]1` was tested. Which Potency did it give?
**A.** inactive

**Q.** How did the Potency turn out when `CO/N=C(\N)c1nonc1N` was run?
**A.** inactive

**Q.** `O=C(CC1(CC(=O)N2CCOCC2)CCCC1)Nc1ccccc1` was tested. Which Potency did it give?
**A.** inactive

**Q.** With `CCOC(=O)c1[nH]c(C)c(C(=O)OCC(=O)Nc2sc3c(c2C#N)CCCCC3)c1C` as the compound, how does the Potency read?
**A.** inactive

**Q.** How did the Potency turn out when `COc1ccc(CCN=C(C)C2=C(O)C(c3ccccc3)OC2=O)cc1OC` (centres undefined) was run?
**A.** inactive

**Q.** For `CC(NC(=O)COC(=O)C1CC1C)c1cccc(Cl)c1` (centres undefined), which Potency is on record?
**A.** inactive

**Q.** How did the Potency turn out when `Cn1c(=O)c(C(=O)Nc2ncccc2O)c(O)c2ccccc21` was run?
**A.** inactive

**Q.** How did the Potency turn out when `O=C(Cn1cccc(C(F)(F)F)c1=O)c1ccc(Cl)cc1` was run?
**A.** inactive

**Q.** With `Cc1cccc(C(=O)Nc2c(C(=O)N(C)C)cnn2-c2ccccc2)c1` as the compound, how does the Potency read?
**A.** inactive

**Q.** Which Potency does the source give for `NC(=O)C1CCN(CC(=O)Nc2ccc3c(c2)OCCO3)CC1` here?
**A.** inactive

Source: PubChem BioAssay AID504895 (National Center for Advancing Translational Sciences (NCATS), 2011)
